Shown are actives, neighbours in structure and some others; about 3.2% of the full set was active somewhere.
ERAP1 HTS inh: human ERAP1 aminopeptidase inhibitors, primary screen, biochemical, single point, plate reader; Endoplasmic reticulum aminopeptidase 1 (Homo sapiens), Q9NZ08; recombinant ERAP1, Leu-AMC fluorescence, 60 min; inhibition, % at 10.7 µM; 340,000 tested, 0.15% active; AID 652197, 2013;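 active = mean replicate inhibition of at least 30%, or all replicates individually reaching that 30% level; inactive = mean below 30% and not every replicate reaching it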
Ecoli rRNA inh: reduced GFP signal of wild-type E. coli, primary screen, bacterial rRNA inhibitor project, GFP/RFP fluorescence, OD600, single point; E. coli WT GFP vs humanized-ribosome RFP mutants, 24 h; stronger effect = lower value; DMSO median 0, no signal -100; GFP signal change (wild-type ribosome), % (test concentration not listed); 350,000 tested, 1.6% active;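 active = significant combined selectivity score with lowered wild-type GFP, culture density cut under 30%, mutant RFP and density less affected; inactive = any of these conditions unmet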
CaV13 ICDI inh: Disruptors of the CACNA1D IQ motif to Ca2+-dependent inactivation inhibitor domain association, primary screening, Förster resonance energy transfer in intact living … | inhibition, % at 12.3 µM | 340,000 tested, 0.098% active | AID 743397 | HEK cells, CFP/YFP FRET ICDI-IQ, plate reader, 10 min; percent FRET-ratio fall versus neutral wells;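 active = mean replicate inhibition of at least 30% and at least 1% of replicates passing that level; inconclusive = only one of the two criteria is met; inactive = neither criterion is met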
PGC1a acetyl inh: inhibitors of PGC1a acetylation signal, primary screen, cell-based, U2OS, AlphaScreen, inhibitor mode. AlphaScreen anti-acetyl-lysine; with virally co-expressed GCN5 acetyltransferase. inhibition, % at 15.6 µM. 350,000 tested, 0.17% active;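 active = every replicate shows inhibition of at least 40%; inconclusive = mean inhibition at least 40% but some replicate below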
DENV2 CPE rescue: inhibitors of DENV2 cytopathic effect, primary screen, cell-based, plate reader, single concentration. CPE inhibition, % at 9.99 µM. DENV2-infected cells, cytopathic effect rescue. 350,000 tested, 1.7% active; in the data active = CPE inhibition above about 20%, passing the limit was not always enough; inconclusive = no clear call, values can overlap the other calls; tested in BHK-21 cells
INS-1E GSIS act: GLuc luminescence reporter in INS-1E cells, primary screen for activators of glucose-dependent secretion of insulin; INS-1E GLuc reporter insulin secretion, 2-3 h; activation, % at 16.6 µM; 370,000 tested, 0.61% active; AID 743287, 2014;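 active = lowest replicate activation of at least 40%, so every replicate reaches that level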
Of the large screens only hits and unclear results are named; the others gave an inactive call.

COc1ccc(C#Cc2ccc([C@@H]3[C@H](CO)N4CCCCN(C(=O)Nc5ccccc5)C[C@@H]34)cc2)cc1	DENV2 CPE rescue 34 (no result: CaV13 ICDI inh)
O=C(Nc1cccc2ccccc12)OCc1ccccc1	DENV2 CPE rescue inconclusive
O=S1(=O)c2ccccc2OC(COCc2ccccc2)CN1C1CC1 (stereo unspecified)	INS-1E GSIS act 109.2
COc1cccc(C#Cc2cnc3c(c2)C(=O)N([C@H](C)CO)C[C@H](C)[C@@H](CN(C)C(C)=O)O3)c1	DENV2 CPE rescue 24 (no result: CaV13 ICDI inh)
CCOc1ccc2[nH]cc(S(=O)(=O)c3ccc(C)cc3)c(=O)c2c1	DENV2 CPE rescue 60 (no result: INS-1E GSIS act)
COc1ccccc1N1CCN(S(=O)(=O)c2ccccc2F)CC1	Ecoli rRNA inh -22
Fc1ccccc1CNCCC(Cc1ccccc1)c1ccc2c(c1)OCO2 (stereo unspecified)	Ecoli rRNA inh -51 (no result: PGC1a acetyl inh)
CC1CCc2nc(NC(=O)c3cc(C(C)(C)C)nn3C)sc2C1 (stereo unspecified)	none
CCOC(=O)C(NCc1ccc(F)cc1)(NC(=O)c1ccccc1)C(F)(F)F (stereo unspecified)	none (no result: ERAP1 HTS inh, Ecoli rRNA inh, PGC1a acetyl inh, DENV2 CPE rescue)
COc1ccc(NC(=O)Nc2ccc3c(c2)C(=O)N([C@H](C)CO)C[C@H](C)[C@H](CN(C)C(=O)Nc2ccc4c(c2)OCO4)OCCCC[C@@H](C)O3)cc1	DENV2 CPE rescue 40 (no result: CaV13 ICDI inh)
CNC[C@H]1Oc2ccc(NC(=O)NC3CCCCC3)cc2C(=O)N([C@H](C)CO)C[C@H]1C	none (no result: CaV13 ICDI inh)
C[C@@H]1CN([C@@H](C)CO)C(=O)c2cc(NC(=O)c3ccncc3)ccc2O[C@@H](C)CCCCO[C@H]1CN(C)C(=O)CCCN(C)C	none (no result: ERAP1 HTS inh, CaV13 ICDI inh)
CNC(=O)C[C@H]1CC[C@@H]2[C@@H](COc3ccc(NC(=O)C4CCCCC4)cc3C(=O)N2C)O1	none (no result: ERAP1 HTS inh, CaV13 ICDI inh, DENV2 CPE rescue)
CC(C)CC#Cc1ccc([C@H]2[C@@H](CO)N3CCCCN(C(=O)Nc4ccccc4)C[C@@H]23)cc1	none (no result: ERAP1 HTS inh, CaV13 ICDI inh, DENV2 CPE rescue)
Cn1c(=O)oc2cc(S(=O)(=O)CCC(=O)N3CCN(c4ccccc4F)CC3)ccc21	none
O=C(/C=C/c1ccccc1)CC(O)(c1ccccc1)C(F)(F)F (stereo unspecified)	PGC1a acetyl inh inconclusive (no result: ERAP1 HTS inh, Ecoli rRNA inh, DENV2 CPE rescue, INS-1E GSIS act)
COc1ccc(CN2[C@@H](CC(=O)O)c3cc(C(F)(F)F)ccc3S2(=O)=O)cc1	none (no result: PGC1a acetyl inh)
CC(C)CC#Cc1ccc2c(c1)O[C@H](CN(C)C(=O)c1ccccc1F)[C@@H](C)CN([C@H](C)CO)S2(=O)=O	DENV2 CPE rescue inconclusive (no result: CaV13 ICDI inh)
C[C@H](CO)N1C[C@H](C)[C@@H](CN(C)S(=O)(=O)c2ccc(Cl)cc2)OCCCC[C@H](C)Oc2ccc(NC(=O)Nc3cccc4ccccc34)cc2C1=O	none (no result: CaV13 ICDI inh)
COc1ccc(-c2csc3ncn(-c4ccccc4)c(=O)c23)cc1OC	none (no result: PGC1a acetyl inh)
C[C@@H]1CN([C@@H](C)CO)C(=O)c2cccc(NC(=O)C3CCOCC3)c2O[C@@H]1CN(C)C	DENV2 CPE rescue inconclusive (no result: CaV13 ICDI inh)
COc1ccc(NC(=O)N2CC[C@@H]3[C@H]2c2cc(Br)ccc2N(C)[C@@H]3CO)cc1	none (no result: CaV13 ICDI inh)
C[C@H](CO)N1C[C@H](C)[C@@H](CN(C)C(=O)NC2CCCCC2)Oc2ccc(NC(=O)CCCN(C)C)cc2C1=O	none (no result: CaV13 ICDI inh)
COc1ccc(C[C@H]2CCc3cnnn3COC[C@H](Cc3ccccc3)NC2=O)cc1	none (no result: CaV13 ICDI inh, PGC1a acetyl inh)
CC1CCC(NCCNC(=O)c2ccco2)CC1 (stereo unspecified)	INS-1E GSIS act 43.9
C[C@H](CO)N1C[C@H](C)[C@@H](CN(C)C(=O)Nc2ccc3c(c2)OCO3)Oc2ncc(-c3cccnc3)cc2C1=O	none (no result: CaV13 ICDI inh)
O=C(CN1C(=O)C2CCCCC2C1=O)Nc1cccc([N+](=O)[O-])c1 (stereo unspecified)	none
COc1ccc(CN2[C@@H](CO)[C@@H]3c4ccccc4NC[C@@H]32)cc1	DENV2 CPE rescue 66 (no result: CaV13 ICDI inh)
O=C(O)[C@@H]1CCCN1C(=O)c1ccccc1N1C(=O)[C@@H]2Cc3c([nH]c4ccccc34)C(c3cccc(Cl)c3)N2C1=O (stereo partly specified)	ERAP1 HTS inh 33 (no result: CaV13 ICDI inh)
COc1ccc2c3c([nH]c2c1)[C@H](CO)N(C(=O)Nc1ccc(F)cc1)CC31CN(S(=O)(=O)c2cn(C)cn2)C1	none (no result: CaV13 ICDI inh, PGC1a acetyl inh)
COc1cccc(C(=O)OCC(=O)N2CCc3ccccc32)c1OC	none
NS(=O)(=O)c1cc(C(=O)OCC(=O)Nc2ccc(Cl)cc2[N+](=O)[O-])ccc1Cl	none (no result: PGC1a acetyl inh)
CC(C)(C)N1CC23CCC(C[C@@H]2C1=O)O3 (stereo partly specified)	DENV2 CPE rescue 39
O=C(NC(=S)N1CCCCC1)c1csc([N+](=O)[O-])c1	Ecoli rRNA inh -23.1
COc1ccc(CNc2cccc3[nH]c(C(F)(F)F)nc23)cc1	none
C[C@@H]1CN([C@@H](C)CO)C(=O)c2cc(NC(=O)NC3CCCCC3)ccc2O[C@@H]1CN(C)Cc1ccc(C(=O)Nc2ccccc2N)cc1	none (no result: CaV13 ICDI inh)
COc1cccc(-n2c(Cc3cc(=O)[nH]c(=O)[nH]3)nnc2SCC(=O)N2CCCCCC2)c1	DENV2 CPE rescue 69
CCn1nc(NC(=O)c2ccco2)c2cc3cc(C)ccc3nc21	none (no result: PGC1a acetyl inh)
CCOc1ccc(S(=O)(=O)Nc2ccc(S(=O)(=O)N3CCCC3)cc2)cc1	Ecoli rRNA inh -26.6 (no result: CaV13 ICDI inh, DENV2 CPE rescue)
Cn1ncc(Br)c1C(=O)NC1C2CC3CC(C2)CC1C3 (stereo unspecified)	Ecoli rRNA inh -30.3 (no result: PGC1a acetyl inh)
CN(C)c1cccc(C(=O)Nc2cc(C(F)(F)F)ccc2-n2cnc3ccccc32)c1	DENV2 CPE rescue 24.9 (no result: PGC1a acetyl inh, INS-1E GSIS act)
CCN(CC)CCCNC(=S)N1CCN(c2nc3ccccc3n2CC)CC1	DENV2 CPE rescue 41
Cc1cc(C2=NNC(=NCCc3ccccc3)SC2)c(C)n1-c1c(C)n(C)n(-c2ccccc2)c1=O	PGC1a acetyl inh 63 (no result: ERAP1 HTS inh)
C[C@H]1CCCCO[C@H](CN(C)CC2CCCCC2)[C@@H](C)CN([C@@H](C)CO)C(=O)c2cc(NC(=O)CCC(F)(F)F)ccc2O1	none (no result: ERAP1 HTS inh, CaV13 ICDI inh)
COC(=O)c1nn(-c2ccccc2)c(Sc2ccc(Br)cc2)c1/C=N/O	Ecoli rRNA inh -20 (no result: CaV13 ICDI inh, PGC1a acetyl inh, DENV2 CPE rescue)
CCCc1cc(=O)oc2cc(C)cc(OCC(=O)Nc3ccccn3)c12	none
O=C(NCc1ccc(F)cc1)[C@@H]1[C@@H](CO)[C@@H]2Cn3c(cccc3=O)[C@H]1N2C(=O)C1CC1	none (no result: CaV13 ICDI inh)
CNC(=S)N(Cc1ccc(Cl)cc1)Cc1cccs1	Ecoli rRNA inh -43
C[C@@H]1CN([C@@H](C)CO)C(=O)c2cc(NS(=O)(=O)c3ccccc3)ccc2O[C@@H]1CN(C)C(=O)Nc1ccc2c(c1)OCO2	DENV2 CPE rescue 49 (no result: CaV13 ICDI inh)
CC(C)CC#Cc1ccc([C@@H]2[C@H]3CN(C(=O)Nc4ccccc4)CCCCN3[C@H]2CO)cc1	DENV2 CPE rescue 33 (no result: CaV13 ICDI inh)
O=C(/C=C/c1ccccc1)C1=C(O)C(=O)N(CCO)C1c1ccc2c(c1)OCO2 (stereo unspecified)	CaV13 ICDI inh 34
